# Experimental data taken from PubChem BioAssay AID504465 (National Center for Advancing Translational Sciences (NCATS), 2011).
# Out of some 2,100 compounds screened, about 210 (10%) were called active. Inconclusive results (about 53%) are left out. Some of the results follow. A number with no mark means an inactive call. Calls follow the shape of the dose curve; as a rule, active = well fitted inhibition curve with a large enough effect; inconclusive = small, poorly fitted or top-dose-only effect, or effect the other way; inactive = no such curve, though single readings can be large or run the other way.
# Test: IN Cell qHTS Assay for Inhibitors of the mTORC1 Signaling Pathway in MEF (Tsc2-/-, p53-/-) Cells: Sytravon; also: nearly all actives have a fitted effect of over 60% in size
# Settings: phospho-rpS6 immunofluorescence, 24 h; series mostly up to 38.3 µM; activity, negative = inhibition: at the top concentration
# Description: NIH Molecular Libraries Probe Production Centers Network [MLPCN] NIH Chemical Genomics Center [NCGC] MLPCN Grant: NS059428-01 Assay Submitter (PI): Blenis, John; Hoffman, Greg; Harvard University NCGC Assay Overview: Thee mammalian target of rapamycin (mTOR) is an intracellular serine/threonine kinase Aberrant regulation of mTOR signaling plays a causative role in a number of human diseases, including cancer, benign tumors such as lymphangioleiomyomatosis (LAM) and Tuberous Sclerosis Complex (TSC), and metabolic diseases such as diabetes and obesity. This project aims to identify inhibitors of ribosomal protein S6 (rpS6) phosphorylation. The phosphorylation of rpS6 is a key event downstream of mTOR activation. The assay uses a phospho-specific antibody of phospho-rpS6 to detect inhibitors of mTOR activation. Mutations in the Tsc1 and Tsc2 genes are the underlying genetic lesions responsible for TSC, causing constitutive activation of the mTORC1 pathway and leading to profound effects on cell metabolism. Aberrant metabolism in cancer has recently received significant attention as a target to develop therapeutic agents in the treatment of cancer1. As Tsc2-/- cells have lost the ability to respond to energy and growth factor deprivation, these cells are unable to properly down regulate cellular biosynthetic processes in response to metabolic stress, and are thus extremely sensitive to glucose deprivation-induced death.2 A central goal of this project is to explore the unique cell survival and metabolic properties of cells with Tsc1 or Tsc2 by screening for compounds that selectively target the Tsc2-/- MEFs by screening both Tsc2-/- and WT MEF cell lines. We hope to better understand these aspects of TSC physiology in order to exploit them for therapeutic benefit.
# NCGC IN Cell Assay Protocol: For quantitative high throughput analysis of mTORC1 signaling, we developed a cell-based assay for immuno-fluorescence based detection of rpS6 phosphorylation on the Acumen Explorer that will be used a platform for the primary small molecule screen. Mouse embryonic fibroblasts (MEFs) are cultured in 1536-well plates using DMEM + 10% FBS. Twenty-four hrs after plating, test compounds (solubilized in DMSO) are delivered and incubated with the cells for 24 hrs at 37 degree Celsius. Following the incubation, media with compound is aspirated and the cells are fixed in 4% paraformaldehyde (PFA) containing PBS + 0.2% TX-100. Next, PFA is aspirated, cells are washed two times with PBS plus 0.2% TX-100 and the cells are blocked for 1 hr at room temperature (blocking buffer: LiCOR Blocking Buffer plus 0.2% TX-100). This is followed by aspiration and staining with Alexa-488 conjugated-phospho-rpS6 Ser235/236 antibody for 2 hours at room temperature (Cell Signaling Technology # 4803, 1:50 dilution in blocking buffer). Cells are washed two times with PBS plus 0.2% TX-100, and stained with 10 uM propidium iodide (PI) for 20-25 minutes for cell number measurement (1:500 dilution of Hoescht staining is also added for IN Cell imaging). Active wells which are selected (based on Acumen results) are imaged on the IN Cell 1000 (GE Healthcare) using the D360/40X and HQ480/40X excitation filters for the Hoechst and Alexa-488 cytoplasmic stains, respectively. The fluorescence emission filters used were HQ460/40M and HQ535/50M for the Hoechst and Alexa-488 cytoplasmic stains, respectively. The normalized phospho-S6 staining is calculated as the ratio of […] for the single concentration rapamycin control (7.5 nM) and DMSO columns. […] Inhibition of the pathway is defined based on the normalized phospho-S6 intensity in rapamycin treated cells. Each treatment is reported as the % positive cells in the well, where thresholds are defined by selecting wells with the highest and lowest signal and differentiating between the % non-active and % active populations. […]
# Potency is read from the fitted curve at half-maximal effect.
Structure (SMILES),"activity, negative = inhibition",Potency
Cc1ccc(-c2cnc(NCc3ccc(C(F)(F)F)cc3)n2C)cc1,-41.9%,–
CCOCCCNC(=O)C1CCN(c2nc3ccc(Cl)cc3[nH]2)CC1,20.5%,–
CCCn1c2ccccc2c2cnn(CC(=O)N(CCCOC)Cc3ccco3)c(=O)c21,-4.31%,–
O=S(=O)(c1ccccc1)n1nc(-c2ccc(Cl)cc2)nc1NCc1ccc(F)cc1,14.6%,–
CCOc1ccc(/C=C/c2nc(C#N)c(NCCCN(C)C)o2)cc1,-10.9%,–
CCS(=O)(=O)c1ncc(Cl)c(C(=O)N(Cc2ccccc2)Cc2ccco2)n1,–,3.69 µM (active)
COc1ccccc1NC(=O)C1=C(C)Nc2nc(SCc3ccccc3)nn2C1c1cccs1 (configuration not stated),-16.2%,–
COc1ccc(-n2nnc(-c3nsc(NC(=O)c4ccc(C)c(C)c4)n3)c2C)cc1Cl,-25.9%,–
Cc1ccc(C)c(Cn2c(=O)n(CCCCCC(=O)NCc3ccc4c(c3)OCO4)c(=O)c3sccc32)c1,-7%,–
NC(=O)CSc1nc2ccc(NC(=O)COc3ccccc3Cl)cc2s1,-53.5%,–
Cc1ccccc1OCCn1c(=N)n(C(C)C)c2ccccc21,–,9.27 µM (active)
CCC1CCc2nc3sc(C(=O)Nc4ccc(C)cc4)c(N)c3cc2C1 (configuration not stated),–,5.21 µM (active)
CCC(C)NC(=O)c1cc(Sc2cccc(Cl)c2)nc2ccccc12 (configuration not stated),6.25%,–
N#Cc1ccc(-c2cccs2)nc1SCC(=O)Nc1cccc(C(F)(F)F)c1,-23.9%,–
O=c1[nH]c(SCc2ccc(Br)cc2)nc2c1CCCC2,-18.7%,–
COc1ccc(OC)c(NC(=O)c2c(NCc3ccc(C)o3)sc3c2CCCCC3)c1,0%,–
Cc1cccc(Cn2c(=O)n(CCCC(=O)NCc3ccccc3Cl)c(=O)c3ccccc32)c1,-5.71%,–
Cc1noc2ncnc(N3CCN(c4ccccc4F)CC3)c12,-0.0728%,–
COc1ccccc1NCc1cccn1-c1nnc(N2CCOCC2)s1,-15%,–
CC(=O)N1c2ccc(S(=O)(=O)NCC3CCC(C(=O)Nc4cc(C)cc(C)c4)CC3)cc2CC1C (configuration not stated),-17.7%,–
COc1ccc(C)cc1NC(=O)c1oc2ccc(S(=O)(=O)N3CCC4(CC3)OCCO4)cc2c1C,6.25%,–
Cc1oc2ccc(O)c(CN(C)Cc3ccccc3)c2c1C(=O)Nc1cccc(Cl)c1C,-17.4%,–
CCCN1C(=O)CN(C2CCCCCC2)C(=O)C1c1ccc(OCC)c(OC)c1 (configuration not stated),6.25%,–
CCC1(C)CC(=O)c2c(ccc3oc(C(=O)NCc4ccccc4)c(C)c23)O1 (configuration not stated),-8.68%,–

Structure (SMILES),"activity, negative = inhibition",Potency
COc1ccc(CNC(=O)c2c(Nc3ccccc3C)sc(C(=O)c3ccccc3)c2N)cc1,-15.4%,–
Cc1ccccc1NC(=O)CSc1nc2ccc(NC(=O)c3ccccc3)cc2s1,-6.34%,–
CCOc1ccccc1CC1C(=O)Nc2ccc(Br)cc21 (configuration not stated),-39.3%,–
CCN(CC)CCNC(=O)c1cn(CCOC)c(=O)c2c1c1ccccc1n2C,18.4%,–
COc1ccc(Br)c(C(=O)Nc2cc3c(cc2N2CCCC2)n(C)c(=O)c(=O)n3C)c1,0.892%,–
Cc1ccccc1Cn1c(CN2CCC(C(=O)NCCN(C)C)CC2)cc2ccccc21,–,11.7 µM (active)
CCS(=O)(=O)c1oc(-c2ccc(F)cc2)nc1S(=O)(=O)c1ccccc1,–,0.208 µM (active)
COc1ccc2nc(C)cc(Nc3ccc(Cl)c(Cl)c3)c2c1,–,13.1 µM (active)
CC(C)c1nn2c(=O)cc(COC(=O)c3ccc(NC(=O)c4cccs4)cc3)nc2s1,0%,–
Cc1ccc(CN2C(=O)C(O)(CC(=O)c3ccc(C)cc3)c3ccccc32)cc1 (configuration not stated),–,16.5 µM (active)
Cc1cccc(Nc2nc(Nc3cccc(C)c3)nc(N3CCOCC3)n2)c1,–,1.47 µM (active)
COc1ccc(CNc2oc(/C=C/c3cc(OC)c(OC)c(OC)c3)nc2C#N)cc1,-17.5%,–
CCc1ccccc1-n1c(SCC(=O)Nc2ccc(C)cc2)nc2n[nH]c(C)c2c1=N,0%,–
Cc1ccc(NS(=O)(=O)c2cc(-c3cnc(C4CC4)o3)ccc2C)cc1Cl,-8.33%,–
Cc1ccccc1NC(=O)Cn1c(=O)n(CCCCCC(=O)NCc2ccc3c(c2)OCO3)c(=O)c2sccc21,-15%,–
CC1=Nc2cc(C(=O)NC3CCCC3)ccc2Sc2ccc(C)cc21,-15%,–
CCCS(=O)(=O)c1ncc(Cl)c(C(=O)Nc2scc(-c3ccccc3)c2C(=O)OCC)n1,-21.1%,–
CCN(CC)S(=O)(=O)c1ccc2oc(C(=O)NCc3ccccc3OC)c(C)c2c1,4.33%,–
COc1cc(CNC(=O)c2ccc3nc(Cc4ccccc4)oc3c2)cc(OC)c1OC,1.3%,–
CCC1CN(C(=O)NCc2cccc(OC)c2)c2cc(Cl)ccc2O1 (configuration not stated),-9.57%,–
Cc1cc(C)c(NC(=O)Cn2c(=O)n(CCC(=O)NCc3ccc4c(c3)OCO4)c(=O)c3ccccc32)c(C)c1,14.9%,–
COc1ccc(-c2cc(C(=O)Nc3ccc4c(c3)OCO4)no2)cc1,-7.44%,–
Cc1ccccc1C(=O)N1CCC(c2nc3ccccc3s2)CC1,-16.3%,–
